From PubChem BioAssay
A selection follows.
aSyn 5UTR act: Activators working through SNCA 5'UTR binding (MLPCN); alpha-synuclein 5'UTR reporter, activators screen; activity score, % (tested at 7.5 µM), hits read low; hit rate 7.1% among 300,000; in the data active means activity score below about -60%
Hits are given with their value; n = inactive.

SMILES | aSyn 5UTR act
c1ccn(-c2ccc(-c3ccn[nH]3)cc2)c1 | -164
c1ccc(-n2cnc3cc(NCc4cccs4)ccc32)cc1 | -166.7
C/C(=N/NC(=O)c1ccc(Cl)s1)c1ccc(NC(=O)COc2ccc(Cl)cc2)cc1 | -77.5
O=c1n(-c2ccc(Br)cc2)cnn1-c1ncccc1[N+](=O)[O-] | -101
CCc1ccc(NC(=O)c2cnn3ccccc23)cc1 | n
Cc1ccc(NC(=S)Nc2cccc3ccccc23)cc1 | -65
COc1ccc2cc3cc(C(=O)NCCN4CCc5ccccc5C4)sc3nc2c1 | -209.1
O=S(=O)(NCC1(N2CCOCC2)CCCCC1)c1ccccc1Cl | -91
CN(N=Nc1cccc([N+](=O)[O-])c1)c1cccc([N+](=O)[O-])c1 | -82
O=C(Nc1ccc(-c2csc(Nc3ccccc3)n2)cc1)c1ccccc1 | -86.9
CN1CCN(c2ccccc2NC(=O)c2cc3c(s2)-c2ccccc2OC3)CC1 | -70.5
Cc1nc(NC(=O)c2ccccc2O)sc1C | -127.6
O=C(Nc1cccc(O)c1)c1ccc(NC(=O)c2cccs2)cc1 | -68.4
Oc1ccc(Br)cc1C=Nc1cccn2cc(-c3ccccc3)nc12 | -80
Cc1nn(C)c(C)c1/C=C(/C(=O)C(C)(C)C)n1cncn1 | n
C/C(N)=C(/C#N)C(=O)CSc1nnc(Nc2ccccc2)s1 | -125
